{
  "source": "PubChem BioAssay (NCI)",
  "note": "About 83,000 compounds went through this panel and 20% of them were active in at least one assay; those are over-represented in the sample as a whole.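 Percent growth is the endpoint: 0 to 100 indicates growth inhibition (40 means 60% inhibition), 0 means no net growth, and negative values indicate cell death.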 Activity calls are given as the source filed them. How the source made its calls: active means growth percent below 10; inactive means the rest.",
  "data": [
    {"system": "HL-60(TB) leukemia", "assay": "NCI-60 one-dose screen, 48 h (100 = growth as untreated, 0 = no growth, -100 = all killed)", "settings": "10 µM unless noted", "values": [
      {"smiles": "CC1=C([Se]CC(OC(=O)[C@@H](CO)NC(=O)OC(C)(C)C)C(=O)NC(C)(C)C)C(=O)c2ccccc2C1=O", "note": "(some centres not stated)", "growth": "-36.2% (active)"},
      {"smiles": "CCOC(=O)CSc1nc2ccccc2c(=O)n1Cc1ccc(S(N)(=O)=O)cc1", "growth": "100% (inactive)"},
      {"smiles": "COc1ccc2nc(N=Nc3c(O)ccc4ccccc34)sc2c1", "growth": "4.48% (active)"},
      {"smiles": "CC[C@H](Nc1nc(C)nc(N)c1C#N)c1nc2cccc(NCc3ccc(C(=O)NO)cc3)c2c(=O)n1-c1ccccc1", "growth": "-30.5% (active)"},
      {"smiles": "C#CCOC(=O)/C=C/c1cn(-c2ccccc2)nc1-c1ccc(OC)cc1", "growth": "110% (inactive)"},
      {"smiles": "COc1ccc2c(c1)O/C(=C/c1ccc(OCC(=O)Nc3ccc(S(N)(=O)=O)cc3)cc1)C2=O", "growth": "89.5% (inactive)"},
      {"smiles": "COc1ccc(Cc2nnc(Nc3nc4ccccc4s3)s2)cc1", "growth": "-32.7% (active)"},
      {"smiles": "COc1cc(C2=Nc3c(N)nc(N)nc3NC(c3cccc(Nc4ccnc5cc(C(F)(F)F)ccc45)c3)C2)cc(OC)c1OC", "note": "(configuration not stated)", "growth": "63.2% (inactive)"},
      {"smiles": "COc1ccc(-c2nc3ncccn3c2-c2nc3ccc(Br)cc3[nH]2)cc1", "growth": "81.3% (inactive)"},
      {"smiles": "COc1cccc(-c2nc3sccn3c2-c2ccnc(NCCCNS(=O)(=O)c3c(Cl)cccc3Cl)c2)c1", "growth": "17.9% (inactive)"},
      {"smiles": "COc1ccc(/C=C2/CCc3cc4ccc(OC)cc4[o+]c32)c(O)c1", "growth": "60.8% (inactive)"},
      {"smiles": "NNc1ncnc2cccc(Cl)c12", "growth": "99.9% (inactive)"},
      {"smiles": "COc1ccc(C2CC(c3ccc4ccccc4c3)=NN2/C=C2\\SC(=S)N(NC(=O)Cc3ccccc3Nc3c(Cl)cccc3Cl)C2=O)cc1", "note": "(configuration not stated)", "growth": "-27.4% (active)"},
      {"smiles": "C/C=C/CC(C)C(O)C1C(=O)NC(CC)C(=O)N(C)CC(=O)N(C)C(CC(C)C)C(=O)NC(C(C)C)C(=O)N(C)C(CC(C)C)C(=O)NC(C)C(=O)NC(C)C(=O)N(C)C(CC(C)C)C(=O)N(C)C(CC(C)C)C(=O)N(C)C(C(C)C)C(=O)N1C", "note": "(configuration not stated)", "growth": "-9.23% (active)"},
      {"smiles": "Nc1ccccc1NC(=O)CCCCCCC(=O)Nc1ccc2c(c1)/C(=C/c1ccc[nH]1)C(=O)N2", "growth": "-10.2% (active)"},
      {"smiles": "NC(=Nc1nc(-c2ccccn2)cc2ccccc12)c1ccccn1", "growth": "-30.6% (active)"},
      {"smiles": "CN1CCN(Cc2ccc(NC(=O)c3cncc(C#Cc4nc(N)nc5[nH]ncc45)c3)cc2C(F)(F)F)CC1", "growth": "1.4% (active)"},
      {"smiles": "Cn1ccnc1CN1CCSC(C(=O)Nc2ccccc2)C1", "note": "(configuration not stated)", "growth": "88.6% (inactive)"},
      {"smiles": "Cc1cc2ccccn2c1C(=O)c1ccc(C(=O)c2ccccc2)cc1", "growth": "-14.6% (active)"},
      {"smiles": "CC(=O)N1N=C(c2ccc3c(c2)OCO3)CC1c1c(C)nn(-c2ccccc2)c1N(C)Cc1ccccc1", "note": "(configuration not stated)", "growth": "85.6% (inactive)"},
      {"smiles": "c1ccc(C2=Nc3ccccc3SC2)cc1", "growth": "107% (inactive)"},
      {"smiles": "CCCCCCN1CSC(=S)N(CCCCCC)C1", "growth": "112% (inactive)"},
      {"smiles": "CNC(=O)c1c(I)c(NC(C)=O)c(I)c(C(=O)O)c1I", "growth": "122% (inactive)"},
      {"smiles": "Cc1ccc(NS(=O)(=O)c2ccc3c(c2)C2OCCC2C(c2ccc(C(=O)C(C)C)cc2)N3)cc1C", "note": "(configuration not stated)", "growth": "20.4% (inactive)"},
      {"smiles": "Cc1ccc2c(Cn3cc(CSc4nc5ccccc5o4)nn3)cc(=O)oc2c1", "growth": "109% (inactive)"},
      {"smiles": "COc1cc(C(=O)Nc2ccc(-c3nc4ccccc4[nH]3)cc2)cc(OC)c1OC", "growth": "41.9% (inactive)"},
      {"smiles": "O=C(NOC1OC(CO)C(O)C(O)C1O)Nc1ccccc1", "note": "(configuration not stated)", "growth": "74.5% (inactive)"},
      {"smiles": "CCCn1nc(-c2ccccc2)c2c(-c3ccccc3)onc2c1=O", "growth": "69.6% (inactive)"},
      {"smiles": "C[C@H]1C[C@@H](n2cnc3c(N)nccc32)[C@H](O)[C@@H]1O", "growth": "80.5% (inactive)"},
      {"smiles": "N#Cc1c(Nc2ccccc2)nc2n(c1=O)-c1ccccc1Sc1ccccc1-2", "growth": "79.6% (inactive)"},
      {"smiles": "COc1ccc(-c2nn(-c3cccc(Cl)c3)cc2-c2nc(N)[nH]c(=O)c2C#N)cc1", "growth": "78.7% (inactive)"},
      {"smiles": "CCN(CC)CCOc1ccc(Cl)c(C)c1", "growth": "113% (inactive)"},
      {"smiles": "Cc1ccc(CN2CCC(C(=O)Nc3ccc(-c4cc5ccccc5[nH]4)cc3)CC2)o1", "growth": "13.7% (inactive)"},
      {"smiles": "COc1cc2c3cc1Oc1c(OC)c(OC)cc4c1C(Cc1ccc(O)c(c1)Oc1ccc(cc1)CC3N(C)CC2)N(C)CC4", "note": "(configuration not stated)", "growth": "-32.4% (active)"},
      {"smiles": "CCCCNC(=O)NS(=O)(=O)c1ccc(N2N=C(c3ccc(C)cc3C)CC2c2ccc(OC)cc2)cc1", "note": "(configuration not stated)", "growth": "17.4% (inactive)"},
      {"smiles": "CN(C)c1nc(-c2cccs2)n2nc(-c3ccc(Cl)cc3)cc2n1", "growth": "87.8% (inactive)"},
      {"smiles": "COc1c(O)cc2oc3cc(O[C@@H]4OC(C)[C@@H](O)[C@H](O)C4O)c(CC=C(C)C)c(O)c3c(=O)c2c1CC=C(C)C", "note": "(some centres not stated)", "growth": "90.4% (inactive)"}
    ]}
  ]
}
